Measured values taken from PubChem BioAssay.
The source made the active and inactive calls.

Legend:
[1] = small molecules captured by biotinylated probe aFSTL3 – biochemical, small-molecule microarray, fluorescence 635/667, stem cell growth factor project, primary screen (AID 1064); details: higher = more signal;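 further: measures binding of the biotinylated anti-FSTL3 antibody to printed compounds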
[2] = binders from COS7 lysate, DM2A8 probe, primary screen, torsin A project, cell lysate, small-molecule microarray, fluorescence 635/667 (AID 1065); details: higher = more signal, COS7 lysate expressing mutant human TOR1A
[3] = small molecules captured by biotinylated probe aFGF2 – biochemical, small-molecule microarray, fluorescence 635/667, stem cell growth factor project, primary screen (AID 1067); details: higher = more signal;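 further: measures binding of biotinylated aFGF2 protein to printed compounds on slides; z-score merges feature fluorescence and signal-to-noise across triplicate slides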
[4] = small molecules captured by biotinylated probe aFGF10 – biochemical, small-molecule microarray, fluorescence 635/667, stem cell growth factor project, primary screen (AID 1071); details: higher = more signal;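 further: score merges 667 nm spot intensity and signal to noise from triplicate slides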
[5] = molecular target: Neurogenic locus notch homolog protein 2 (Homo sapiens) (UniProt Q04721); assay: small molecules binding Notch2 protein – biochemical, small-molecule microarray, 635 nm fluorescence, stem cell growth factors, primary screen (AID 1073); details: higher = more signal
[6] = molecular target: Pro-neuregulin-1, membrane-bound isoform (Homo sapiens) (UniProt Q02297); assay: small molecules binding neuregulin-1 protein – biochemical, small-molecule microarray, fluorescence 635/667, psychiatric disease protein project, primary screen (AID 1075); details: NRG1 binding, 635 nm fluorescence, higher = more signal;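 further: score combines 667 nm spot fluorescence with signal to noise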
Sequence of Pro-neuregulin-1, membrane-bound isoform (Homo sapiens) (Q02297 whole entry, looked up, the tested form may be a part, canonical isoform): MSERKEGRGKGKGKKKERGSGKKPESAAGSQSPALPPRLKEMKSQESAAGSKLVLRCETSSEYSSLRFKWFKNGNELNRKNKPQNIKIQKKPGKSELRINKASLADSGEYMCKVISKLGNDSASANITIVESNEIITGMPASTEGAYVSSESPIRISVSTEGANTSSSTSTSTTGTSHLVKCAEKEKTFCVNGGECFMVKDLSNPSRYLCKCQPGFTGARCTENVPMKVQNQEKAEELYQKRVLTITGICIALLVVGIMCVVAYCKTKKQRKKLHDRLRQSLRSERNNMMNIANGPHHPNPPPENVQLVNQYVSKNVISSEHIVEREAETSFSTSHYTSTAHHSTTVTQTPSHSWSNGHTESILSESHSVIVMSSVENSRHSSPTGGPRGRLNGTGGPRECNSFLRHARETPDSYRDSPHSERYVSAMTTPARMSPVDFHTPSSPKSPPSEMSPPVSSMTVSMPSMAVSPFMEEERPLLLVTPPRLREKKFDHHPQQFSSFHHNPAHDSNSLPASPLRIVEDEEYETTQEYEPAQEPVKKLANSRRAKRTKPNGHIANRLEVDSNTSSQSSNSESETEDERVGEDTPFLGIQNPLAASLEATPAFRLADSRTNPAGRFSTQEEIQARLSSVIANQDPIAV

[7] = test system: Neuregulin-1 EGF-like domain; assay: small molecules binding NRG1 EGF domain – biochemical, small-molecule microarray, 635 nm fluorescence, primary screen (AID 1081); details: higher = more signal;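 further: binding of the protein to compounds printed on small-molecule microarray slides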
[8] = FRG1 expression reporter modulators in myotubes – cell-based, C2C12 myotubes, firefly/Renilla luciferase, luminescence, FRG1 inhibition for FSHD, primary screen (AID 1084); details: FRG1 promoter luciferase, higher = more signal, called active from +8 up or from −8 down
[9] = small molecules captured by biotinylated probe aFST – biochemical, small-molecule microarray, fluorescence 635/667, stem cell growth factor project, primary screen (AID 1086); details: higher = more signal;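 further: score merges 667 nm fluorescence with signal-to-noise of each printed compound spot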
[10] = binders of probe aHhip on microarray, primary screen, stem cell growth factor project, biochemical, small-molecule microarray, fluorescence 635/667 (AID 1087); details: higher = more signal;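 further: score merges spot fluorescence at 667nm with spot signal to noise ratio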
[11] = test system: PRMT1 (protein arginine N-methyltransferase 1); assay: small molecules binding arginine methyltransferase PRMT1 – biochemical, small-molecule microarray, 635 nm fluorescence, primary screen (AID 1088); details: higher = more signal;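 further: binding of Prmt1 protein to compounds spotted on small-molecule microarray slides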
[12] = growth effects on S. cerevisiae YJM789 – YJM789 clinical isolate, OD600, 24 h, basal, primary screen (AID 1089); details: higher = more signal, called active from +8 up or from −8 down;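 further: growth of clinical yeast isolate S. cerevisiae YJM 789 seeded 1000 cells per well; test concentration not given here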
[13] = S. pombe growth modifiers, basal conditions – strain 972, OD600, 24 h, no modulator, primary screen (AID 1090);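 further: basal condition with compound alone and no growth modifier present; test concentration not given here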; details: S. pombe 972 growth, higher = more signal, called active from +8 up or from −8 down
[14] = budding yeast growth modifiers under rapamycin – strain BY4716, OD600, 96 h, primary screen (AID 1091); further: test concentration not given here; details: S. cerevisiae BY4716 + rapamycin, higher = more signal, called active from +8 up or from −8 down
[15] = molecular target: Torsin-1A-interacting protein 2 (Homo sapiens) (UniProt Q8NFQ8); assay: small molecules binding lysate-expressed LULL1 – cell lysate, human LULL1 lysate, 635/667 nm fluorescence, primary screen (AID 1092); details: small-molecule microarray, hLULL1 lysate binding, 635 nm fluorescence; higher = more signal;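 further: probe is lysate of COS7 cells overexpressing human LULL1; score merges per-feature 667 nm fluorescence with signal-to-noise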
Sequence of Torsin-1A-interacting protein 2 (Homo sapiens) (Q8NFQ8 whole entry, looked up): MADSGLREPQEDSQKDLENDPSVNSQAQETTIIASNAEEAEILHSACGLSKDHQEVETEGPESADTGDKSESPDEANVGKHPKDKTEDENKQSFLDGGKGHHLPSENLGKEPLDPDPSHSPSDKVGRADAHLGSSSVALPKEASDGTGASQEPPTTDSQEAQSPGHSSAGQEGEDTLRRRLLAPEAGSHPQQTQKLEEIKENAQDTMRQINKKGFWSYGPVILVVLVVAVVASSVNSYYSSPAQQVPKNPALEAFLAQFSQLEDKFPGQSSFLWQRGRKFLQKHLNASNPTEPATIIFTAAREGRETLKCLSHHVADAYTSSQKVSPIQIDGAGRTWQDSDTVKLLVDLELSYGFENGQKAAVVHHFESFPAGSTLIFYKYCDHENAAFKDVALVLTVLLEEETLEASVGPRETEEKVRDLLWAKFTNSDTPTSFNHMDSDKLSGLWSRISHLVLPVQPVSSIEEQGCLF

[16] = optical density change of DRC41 E. coli – strain DRC41, OD650, 24 h, E. coli filamentation project, primary screen (AID 1093);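 further: MC1000 strain lacking acrAB efflux and sulA so SOS filamentation is blocked; test concentration not given here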; details: E. coli DRC41 growth, higher = more signal, called active from +8 up or from −8 down
[17] = probe aLefty2 binding to arrayed compounds – biochemical, biotinylated probe, 635/667 nm fluorescence, primary screen (AID 1094); details: small-molecule microarray, higher = more signal;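 further: score merges spot fluorescence near 667 nm with spot signal-to-noise ratio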
[18] = test system: Noggin (protein binding on small-molecule microarray); assay: small molecules binding Noggin protein – biochemical, 635/667 nm fluorescence, primary screen (AID 1095); details: 635 nm fluorescence, higher = more signal;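 further: score merges 667 nm feature fluorescence with signal to noise over triplicate slides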
[19] = molecular target: Neurogenic locus notch homolog protein 3 (Homo sapiens) (UniProt Q9UM47); assay: small molecules binding NOTCH3 protein – biochemical, 635/667 nm fluorescence, primary screen (AID 1096); details: small-molecule microarray, 635 nm fluorescence, higher = more signal
Sequence of Neurogenic locus notch homolog protein 3 (Homo sapiens) (Q9UM47 whole entry, looked up): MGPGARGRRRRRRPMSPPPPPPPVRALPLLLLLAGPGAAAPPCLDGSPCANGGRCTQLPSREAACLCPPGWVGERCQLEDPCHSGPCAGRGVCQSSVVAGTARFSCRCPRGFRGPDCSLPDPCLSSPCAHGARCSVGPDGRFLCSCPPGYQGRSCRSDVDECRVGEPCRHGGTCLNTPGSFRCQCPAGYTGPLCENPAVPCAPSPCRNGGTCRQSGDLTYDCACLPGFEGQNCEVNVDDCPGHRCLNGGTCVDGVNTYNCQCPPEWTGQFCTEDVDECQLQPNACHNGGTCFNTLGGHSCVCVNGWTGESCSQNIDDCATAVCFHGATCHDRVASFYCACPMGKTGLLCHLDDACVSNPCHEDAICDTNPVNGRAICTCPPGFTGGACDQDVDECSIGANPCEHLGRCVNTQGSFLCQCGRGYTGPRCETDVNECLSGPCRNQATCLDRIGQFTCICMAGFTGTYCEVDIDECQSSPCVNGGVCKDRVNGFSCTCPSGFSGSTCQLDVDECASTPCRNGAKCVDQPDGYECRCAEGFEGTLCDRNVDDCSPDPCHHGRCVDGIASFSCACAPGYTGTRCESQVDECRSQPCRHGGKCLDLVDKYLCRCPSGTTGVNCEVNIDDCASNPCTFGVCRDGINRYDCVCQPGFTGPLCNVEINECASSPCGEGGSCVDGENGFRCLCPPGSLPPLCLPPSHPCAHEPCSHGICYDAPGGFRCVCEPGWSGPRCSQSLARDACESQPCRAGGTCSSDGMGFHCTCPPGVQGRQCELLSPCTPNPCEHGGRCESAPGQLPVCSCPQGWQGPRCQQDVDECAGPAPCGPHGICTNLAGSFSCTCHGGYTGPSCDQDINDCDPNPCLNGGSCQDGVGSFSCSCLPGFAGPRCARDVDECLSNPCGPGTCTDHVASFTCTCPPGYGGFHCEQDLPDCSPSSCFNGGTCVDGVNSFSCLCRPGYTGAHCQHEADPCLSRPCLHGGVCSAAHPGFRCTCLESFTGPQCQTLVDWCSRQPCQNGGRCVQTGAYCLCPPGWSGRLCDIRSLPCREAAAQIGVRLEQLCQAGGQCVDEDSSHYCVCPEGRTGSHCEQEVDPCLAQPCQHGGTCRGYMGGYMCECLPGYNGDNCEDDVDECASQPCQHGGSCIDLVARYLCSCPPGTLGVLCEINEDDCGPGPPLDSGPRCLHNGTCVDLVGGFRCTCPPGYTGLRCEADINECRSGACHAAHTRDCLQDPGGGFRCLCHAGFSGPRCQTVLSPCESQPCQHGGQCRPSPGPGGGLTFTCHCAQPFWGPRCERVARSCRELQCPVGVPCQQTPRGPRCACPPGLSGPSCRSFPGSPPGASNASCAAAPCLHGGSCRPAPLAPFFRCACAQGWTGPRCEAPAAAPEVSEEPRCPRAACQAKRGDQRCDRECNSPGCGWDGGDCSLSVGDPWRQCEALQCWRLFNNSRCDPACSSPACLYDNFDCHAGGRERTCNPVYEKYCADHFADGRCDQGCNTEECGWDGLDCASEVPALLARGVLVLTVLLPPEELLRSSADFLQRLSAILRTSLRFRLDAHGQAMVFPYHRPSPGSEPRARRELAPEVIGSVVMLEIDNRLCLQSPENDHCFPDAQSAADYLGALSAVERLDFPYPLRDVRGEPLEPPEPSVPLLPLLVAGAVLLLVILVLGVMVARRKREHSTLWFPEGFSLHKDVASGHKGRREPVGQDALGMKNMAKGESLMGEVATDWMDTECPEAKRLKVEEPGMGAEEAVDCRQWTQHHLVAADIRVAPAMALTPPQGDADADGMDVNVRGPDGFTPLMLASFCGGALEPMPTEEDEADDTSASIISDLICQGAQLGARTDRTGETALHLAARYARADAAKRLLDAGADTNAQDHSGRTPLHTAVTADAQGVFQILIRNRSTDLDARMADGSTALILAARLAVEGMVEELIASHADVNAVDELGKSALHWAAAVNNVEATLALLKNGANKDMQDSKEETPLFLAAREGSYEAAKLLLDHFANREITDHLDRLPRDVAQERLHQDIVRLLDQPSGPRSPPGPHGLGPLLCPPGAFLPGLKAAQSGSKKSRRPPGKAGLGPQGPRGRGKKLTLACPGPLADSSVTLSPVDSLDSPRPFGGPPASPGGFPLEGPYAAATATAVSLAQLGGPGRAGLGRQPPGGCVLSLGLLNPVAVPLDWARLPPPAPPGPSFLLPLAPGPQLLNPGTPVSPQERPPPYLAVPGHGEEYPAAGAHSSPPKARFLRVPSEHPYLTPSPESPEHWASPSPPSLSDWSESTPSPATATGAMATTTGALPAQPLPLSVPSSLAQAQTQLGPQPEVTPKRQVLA

[20] = probe aEGFR binding to arrayed compounds – biochemical, biotinylated probe, 635/667 nm fluorescence, primary screen (AID 1097); details: small-molecule microarray, higher = more signal;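 further: probe is a biotinylated anti-EGFR antibody binding compounds printed on slides; score combines fluorescence near 667 nm and signal to noise of each spot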

SMILES	composite z-score [1]	composite z-score [2]	composite z-score [3]	composite z-score [4]	composite z-score [5]	composite z-score [6]	composite z-score [7]	z-score [8]	composite z-score [9]	composite z-score [10]	composite z-score [11]	z-score [12]	z-score [13]	z-score [14]	composite z-score [15]	z-score [16]	composite z-score [17]	composite z-score [18]	composite z-score [19]	composite z-score [20]
COc1ccccc1CN1C(=O)c2ccccc2[C@](Cc2ccccc2I)(C(=O)NCCCN(C)C)[C@@H]1c1ccc(CO)cc1	-0.967	-0.501	-0.116	0.483	0.452	0.683	1.19	-3.16 (inactive)	-0.0929	-0.37	1.4	0.404 (inactive)	-20.1 (active)	-2.96 (inactive)	3.04	-5.17 (inactive)	-0.305	0.134	0.591	-0.355
CCC[C@@H]1C=C(C(=O)OCC)[C@H](c2ccccc2)N1S(=O)(=O)c1ccc(C)cc1	0.483	0.379	0.137	0.88	1.66	1.09	1.06	-1.56 (inactive)	1.2	-0.105	1.57	0.73 (inactive)	1.67 (inactive)	1.7 (inactive)	0.352	-0.209 (inactive)	0.326	0.0974	1.08	0.21
CC(C)C[C@@H]1NC(=O)[C@@]23C(=O)N[C@@H](Cc4ccccc4)C2[C@H](C)[C@@]2(C)O[C@H]2C3/C=C/C/C=C\CNC(=O)[C@@H](CC(C)C)NC1=O (stereo not given in full)	-0.47	-0.0387	-0.0878	0.159	0.416	0.345	0.97	2.49 (inactive)	0.355	-0.206	1.55	-0.652 (inactive)	-17.9 (active)	0.241 (inactive)	2.16	-0.313 (inactive)	-0.184	0.914	0.895	-0.0814
C=C(/C(=C/C[C@H](OC(=O)c1ccncc1)c1ccccc1OCCO)c1cc(C(=O)OC)ccc1OC)C(C)C	-0.0165	0.229	-0.01	0.605	0.267	1.1	1.28	-1 (inactive)	0.265	-0.249	1.43	0.363 (inactive)	0.115 (inactive)	2.11 (inactive)	2.74	0.329 (inactive)	-0.159	0.691	1.13	-0.112
O=C1N(CCS(=O)(=O)c2ccccc2)c2ccccc2[C@@H]2OC(c3ccc(OCCCO)cc3)=N[C@]12CCS(=O)(=O)c1ccccc1	0.359	0.145	0.0069	0.291	1.44	0.195	1.28	-3.3 (inactive)	0.855	0.0053	1.54	0.864 (inactive)	1.78 (inactive)	4.01 (inactive)	3.46	0.678 (inactive)	0.471	0.833	1.14	-0.0333
C=C(COC)/C(=C/C[C@@H](OC(C)=O)c1ccccc1OCCO)c1cc(C(=O)OC)ccc1OC	0.0503	0.377	-0.116	0.785	-0.216	1.48	1.09	-0.657 (inactive)	0.0581	-0.374	1.37	1.16 (inactive)	-0.145 (inactive)	-0.167 (inactive)	1.67	0.174 (inactive)	-0.0873	0.0363	0.455	-0.0141
